Measurements published in paper PMC4552634, “A New Set of Chemical Starting Points with Plasmodium falciparum Transmission-Blocking Potential for Antimalarial Drug Discovery” (PLoS ONE, 2015).
Where two headings read alike, the source gives them in different places. In all, about 13,000 compounds went through this assay and about 3,200 (25%) showed an effect of 50% or more. The list shows a part of the results.

System: P. falciparum stage V gametocytes
Design: BacTiter-Glo ATP luminescence viability of purified stage V gametocytes in 384-well plates, per cent inhibition versus DMSO
Conditions: 48 h, 5 µM, inhibitor

| SMILES | % Inhibition [%] | % Inhibition (% Inhibition) [%] |
| --- | --- | --- |
| COc1ccc(CN2CCC(CNCc3cccc(-c4ccccc4)c3)CC2)cc1 [TCMDC-141349] | 97.96 |  |
| Cc1ccccc1C1CCN(C2CCC(NC(=O)c3cc(-c4ccccc4)oc3C)CC2)CC1 (centres unmarked) [TCMDC-134112] | -36.13 |  |
| CCCCCC1c2[nH]c3ccccc3c2CCN1C(=O)OCc1ccccc1 (centres unmarked) [TCMDC-134554] | -7.791 |  |
| Cc1cc(NCc2ccc(F)cc2)nc2cc(O)ccc12 [TCMDC-124412] | 9.894 |  |
| Cc1ccc(/C=C/C(=O)NC2CCC(N3CCC(c4ccccc4C)CC3)CC2)cc1C (stereo not drawn) [TCMDC-133526] | -66.55 |  |
| CCOC(=O)CNC(=O)N(CCN(Cc1ccccc1)C(=O)NCC(=O)OCC)Cc1ccccc1 [TCMDC-138999] | 6.745 |  |
| COc1ccc2nc3cc(Cl)ccc3c(NCCN3CCN(C)CC3)c2c1 [TCMDC-137476] | 105 |  |
| Cn1nc(-c2ccc(CN[C@@H]3CCc4ccc(O)cc43)cc2)c2cnc(NCCCN3CCCC3)nc21 [TCMDC-135037] | 45.21 |  |
| COc1ccc(-c2nonc2NC(=O)c2cccc(C)c2)cc1OC [TCMDC-125399] | 77.34 |  |
| C[C@H]1CN(Cc2cccc(-c3cc(CNC(=O)c4cccc(CN5CCN(CCOc6ccccc6)CC5)c4)ccc3F)c2)CCN1 [TCMDC-136210] | 110.3 |  |
| CCCC(=O)c1cnc2c(I)cccc2c1Nc1ccccc1C [TCMDC-138960] | -3.378 |  |
| CC(C)(C)Nc1nc(Nc2cccc([N+](=O)[O-])c2)nc(-n2ccnc2)n1 [TCMDC-123695] | -24.43 |  |
| Cc1cccc(CN2CCN(c3ncc(C(=O)NC4CC4)cc3Cl)CC2)c1 [TCMDC-134604] | 4.534 |  |
| O=C(Nc1ccc(Br)cc1)N(CCN1CCOCC1)CC(O)COc1ccc(Cl)c(F)c1 (centres unmarked) [TCMDC-141493] | -10.57 |  |
| Nc1ncc(-c2ccc3ncccc3c2)c(N)n1 [TCMDC-133421] | 0.5405 |  |
| CC[C@H](C)[C@H](NC(=O)[C@H](CC1CCCCC1)[C@H](CC)N(O)C=O)C(=O)Nc1ccccn1 [TCMDC-137215] | 2.069 |  |
| C=CC[C@H](NC(=O)c1ccc(NS(=O)(=O)c2ccc3nc(N)[nH]c(=O)c3c2)cc1)C(=O)OCCCC [TCMDC-137699] | 10.92 |  |
| COc1ccc(NS(=O)(=O)c2ccc(C(=O)Nc3ccc(OC(F)(F)F)cc3)cc2)cc1N1CCN(CC2CC2)CC1 [TCMDC-136298] | -1.186 |  |
| Cc1cc(Oc2ccc(-n3ccnc3)cc2)nc(N2CCN(CCCN3CCCC3)CC2)n1 [TCMDC-132208] | 34.43 |  |
| CN1CCN(Cc2ccc(-c3cc4c(Nc5ccc(OCc6cccc(F)c6)c(Cl)c5)ncnc4s3)[nH]2)CC1 [TCMDC-135458] | -90.63 |  |
| COc1ccc(NC(=O)C2c3ccccc3C(=O)N(C3CCCC3)C2c2cccs2)cc1OC (centres unmarked) [TCMDC-124695] | 88.1 |  |

| SMILES | % Inhibition [%] | % Inhibition (% Inhibition) [%] |
| --- | --- | --- |
| O=C(Nc1ccc(-c2nc3ccccc3[nH]2)cc1)C1CCCN(C2CCC2)C1 (stereo not drawn) [TCMDC-124687] | -67.58 |  |
| O=C(C=Cc1ccc(-c2ccccc2)cc1)NC1CCC(CN2CCC(c3c[nH]c4ccccc34)CC2)CC1 (centres unmarked) [TCMDC-139951] |  | 123.9 |
| Cc1ccc(-c2cnc(N)c3cc(-c4ccnc(N)n4)ccc23)cc1 [TCMDC-134544] | 25.6 |  |
| Clc1ccc(CNC2CCN(CC3CCCCC3)CC2)cc1 [TCMDC-141658] | -44.47 |  |
| CN1C(C)(C)CC(NC(=O)c2ccc(-c3nc4ccc(Cl)cc4[nH]3)cc2)CC1(C)C [TCMDC-139262] | -8.23 |  |
| CCCCCCN1CCC(NCc2ccc(CN(C)C)cc2)CC1 [TCMDC-141662] | 16.26 |  |
| COc1ccc2ncc(F)c(CCN3CCC(NCc4cc(C)c5c(c4)OCCO5)CC3)c2n1 [TCMDC-136209] | 19.66 |  |
| Cc1ccc(Nc2ccnc3cc(-c4nccs4)ccc23)cc1C(O)c1ccccc1 (centres unmarked) [TCMDC-138338] | -2.553 |  |
| COc1ccc(CN(C)C(=O)CCNS(=O)(=O)c2ccc3c(c2)OCCCO3)cc1F [TCMDC-125302] | 27.77 |  |
| CN(C)c1ccc(Br)c(Br)c1 [TCMDC-137228] | -4.164 |  |
| COc1ccc(C(=O)O)cc1OCc1ccccc1 [TCMDC-125534] | 4.056 |  |
| O=C(C=Cc1ccc(-c2ccccc2)cc1)NC1CCC(CN2CCC(c3c[nH]c4ccccc34)CC2)CC1 (centres unmarked) [TCMDC-139935] |  | 108 |
| CCC(Nc1noc(-c2c(-c3ccccc3)noc2C)n1)c1ccccc1 (centres unmarked) [TCMDC-134200] | 3.321 |  |
| CN(C)c1ccc(CN2CCC(NC(=O)c3ccc(-c4ccc(N(C)C)cc4)s3)CC2)cc1 [TCMDC-134331] | 56.81 |  |
| O=C(Nc1ccc(-c2ccc(-c3nc4ccc(C(F)(F)F)cc4[nH]3)cc2)cc1)Nc1ccc(F)c(F)c1F [TCMDC-133223] | -19.68 |  |
| CC(=O)Nc1ccc(CN2Cc3ccc(NC(=O)Nc4ccc(Oc5ccccc5)cc4)cc3C2)s1 [TCMDC-141756] | -76.53 |  |
| NC1=NC(c2ccccc2)(c2ccccc2)C(=O)N1C1CCCCC1 [TCMDC-136761] | -44.85 |  |
| Cc1ccc(Nc2nc3cc(Nc4ccnc(Nc5cccc(CS(C)(=O)=O)c5)n4)ccc3o2)cc1 [TCMDC-141957] | -56.36 |  |
| Cc1cccc2nc(-c3cccc(-c4cccc(CNCCCN5CCCC5=O)c4)c3)[nH]c12.O=C(O)C(F)(F)F [TCMDC-132751] | 3.721 |  |
| COc1ccc(-c2csc3nc(C)nc(Cl)c23)cc1OC [TCMDC-125523] | -37.7 |  |
